# Measured values: PubChem BioAssay (Tox21)
# Results filed as inconclusive are left out. A call without a number means that no potency is given here. Values without a mark were called inactive. Active and inactive are the calls of the source. Calls follow the shape of the dose curve; as a rule, active = well fitted curve in the direction sought with a large enough effect in the repeat runs; inconclusive = weak or mixed curves; inactive = no such curve, though single readings can be large; an effect the other way counts as inactive or inconclusive.
# What was measured:
# [1] = molecular target: Cytochrome P450 2C9 (Homo sapiens) (UniProt P11712); test: Cytochrome P450 Family 2 Subfamily C Member 9 (CYP2C9) small molecule antagonists: luciferase reporter qHTS assay (AID 1671198); also: nearly all actives have a fitted effect of over 50% in size; as to activity change, negative = inhibition: series mostly up to about 120 µM
# Sequence of Cytochrome P450 2C9 (Homo sapiens) (P11712 whole entry, looked up): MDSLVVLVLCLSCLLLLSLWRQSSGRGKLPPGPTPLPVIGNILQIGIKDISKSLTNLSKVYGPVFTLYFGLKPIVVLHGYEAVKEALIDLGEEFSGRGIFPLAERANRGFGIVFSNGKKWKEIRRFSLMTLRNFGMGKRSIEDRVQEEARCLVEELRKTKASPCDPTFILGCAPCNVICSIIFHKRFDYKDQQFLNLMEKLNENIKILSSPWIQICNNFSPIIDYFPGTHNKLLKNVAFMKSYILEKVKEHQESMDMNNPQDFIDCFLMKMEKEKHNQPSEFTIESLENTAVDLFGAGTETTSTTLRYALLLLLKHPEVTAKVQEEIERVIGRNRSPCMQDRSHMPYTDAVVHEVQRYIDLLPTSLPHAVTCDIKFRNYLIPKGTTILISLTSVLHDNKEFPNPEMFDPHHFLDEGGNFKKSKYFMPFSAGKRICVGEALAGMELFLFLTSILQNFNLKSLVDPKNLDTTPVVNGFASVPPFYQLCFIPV
# Outline: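 P450-Glo proluciferin substrate with CYP2C9 enzyme; 10 min RT preincubation, then NADPH regeneration 1 h at 37C; luciferin detection reagent 20 min RT, luminescence in relative luminescence units.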
# [2] = molecular target: Cytochrome P450 1A2 (Homo sapiens) (UniProt P05177); test: Cytochrome P450 Family 1 Subfamily A Member 2 (CYP1A2) small molecule antagonists: luciferase reporter qHTS assay (AID 1671199); also: nearly all actives have a fitted effect of over 50% in size; as to activity change, negative = inhibition: series mostly up to about 120 µM
# Sequence of Cytochrome P450 1A2 (Homo sapiens) (P05177 whole entry, looked up): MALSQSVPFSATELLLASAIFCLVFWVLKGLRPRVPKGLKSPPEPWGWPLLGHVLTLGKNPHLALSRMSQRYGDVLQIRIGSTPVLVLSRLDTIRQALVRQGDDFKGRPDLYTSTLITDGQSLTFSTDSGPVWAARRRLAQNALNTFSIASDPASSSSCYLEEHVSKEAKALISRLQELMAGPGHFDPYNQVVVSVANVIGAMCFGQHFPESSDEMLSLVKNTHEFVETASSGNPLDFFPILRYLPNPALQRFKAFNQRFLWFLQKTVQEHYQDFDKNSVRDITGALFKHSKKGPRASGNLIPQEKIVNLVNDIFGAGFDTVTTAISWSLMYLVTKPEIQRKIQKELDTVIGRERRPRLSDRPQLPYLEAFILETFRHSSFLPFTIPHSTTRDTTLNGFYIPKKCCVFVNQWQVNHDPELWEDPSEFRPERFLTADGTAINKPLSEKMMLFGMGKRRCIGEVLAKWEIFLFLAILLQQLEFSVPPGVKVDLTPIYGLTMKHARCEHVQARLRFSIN
# Outline: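 CYP1A2 turnover of a luminogenic substrate was quantified after 1 h with NADPH regeneration at room temperature. Furafylline served as positive control.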
# [3] = molecular target: Cytochrome P450 2C19 (Homo sapiens) (UniProt P33261); test: Cytochrome P450 Family 2 Subfamily C Member 19 (CYP2C19) small molecule antagonists: luciferase reporter qHTS assay (AID 1671197); also: nearly all actives have a fitted effect of over 65% in size; as to activity change, negative = inhibition: series mostly up to about 120 µM
# Sequence of Cytochrome P450 2C19 (Homo sapiens) (P33261 whole entry, looked up): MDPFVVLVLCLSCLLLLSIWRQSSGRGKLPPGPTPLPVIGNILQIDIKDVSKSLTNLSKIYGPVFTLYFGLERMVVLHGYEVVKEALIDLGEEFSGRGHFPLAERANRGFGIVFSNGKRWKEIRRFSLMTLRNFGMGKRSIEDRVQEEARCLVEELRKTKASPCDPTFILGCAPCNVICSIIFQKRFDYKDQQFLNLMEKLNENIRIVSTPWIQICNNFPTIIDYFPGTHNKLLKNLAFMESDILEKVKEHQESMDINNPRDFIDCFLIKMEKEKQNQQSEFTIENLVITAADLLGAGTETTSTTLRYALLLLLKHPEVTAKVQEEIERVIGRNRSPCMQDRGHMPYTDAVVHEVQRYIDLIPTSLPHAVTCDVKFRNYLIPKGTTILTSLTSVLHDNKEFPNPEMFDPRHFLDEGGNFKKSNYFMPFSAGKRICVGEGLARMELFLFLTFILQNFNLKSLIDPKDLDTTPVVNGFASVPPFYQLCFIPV
# Outline: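 Inhibition of CYP2C19 was scored from loss of luminescence in a P450-Glo proluciferin substrate assay, NADPH-started and run 1 h at 37C, with ketoconazole as positive control.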
# [4] = molecular target: Voltage-gated inwardly rectifying potassium channel KCNH2 (Homo sapiens) (UniProt Q12809); test: Human Ether-a-go-go-Related Gene (hERG) channel small molecule antagonists: fluorescence cell-based qHTS assay (AID 1671200); also: nearly all actives have a fitted effect of over 50% in size;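 as to activity change, negative = inhibition: hERG-expressing U2OS cells given a thallium stimulus after FluxOR II dye loading; series mostly up to about 77 µM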
# Sequence of Voltage-gated inwardly rectifying potassium channel KCNH2 (Homo sapiens) (Q12809 whole entry, looked up): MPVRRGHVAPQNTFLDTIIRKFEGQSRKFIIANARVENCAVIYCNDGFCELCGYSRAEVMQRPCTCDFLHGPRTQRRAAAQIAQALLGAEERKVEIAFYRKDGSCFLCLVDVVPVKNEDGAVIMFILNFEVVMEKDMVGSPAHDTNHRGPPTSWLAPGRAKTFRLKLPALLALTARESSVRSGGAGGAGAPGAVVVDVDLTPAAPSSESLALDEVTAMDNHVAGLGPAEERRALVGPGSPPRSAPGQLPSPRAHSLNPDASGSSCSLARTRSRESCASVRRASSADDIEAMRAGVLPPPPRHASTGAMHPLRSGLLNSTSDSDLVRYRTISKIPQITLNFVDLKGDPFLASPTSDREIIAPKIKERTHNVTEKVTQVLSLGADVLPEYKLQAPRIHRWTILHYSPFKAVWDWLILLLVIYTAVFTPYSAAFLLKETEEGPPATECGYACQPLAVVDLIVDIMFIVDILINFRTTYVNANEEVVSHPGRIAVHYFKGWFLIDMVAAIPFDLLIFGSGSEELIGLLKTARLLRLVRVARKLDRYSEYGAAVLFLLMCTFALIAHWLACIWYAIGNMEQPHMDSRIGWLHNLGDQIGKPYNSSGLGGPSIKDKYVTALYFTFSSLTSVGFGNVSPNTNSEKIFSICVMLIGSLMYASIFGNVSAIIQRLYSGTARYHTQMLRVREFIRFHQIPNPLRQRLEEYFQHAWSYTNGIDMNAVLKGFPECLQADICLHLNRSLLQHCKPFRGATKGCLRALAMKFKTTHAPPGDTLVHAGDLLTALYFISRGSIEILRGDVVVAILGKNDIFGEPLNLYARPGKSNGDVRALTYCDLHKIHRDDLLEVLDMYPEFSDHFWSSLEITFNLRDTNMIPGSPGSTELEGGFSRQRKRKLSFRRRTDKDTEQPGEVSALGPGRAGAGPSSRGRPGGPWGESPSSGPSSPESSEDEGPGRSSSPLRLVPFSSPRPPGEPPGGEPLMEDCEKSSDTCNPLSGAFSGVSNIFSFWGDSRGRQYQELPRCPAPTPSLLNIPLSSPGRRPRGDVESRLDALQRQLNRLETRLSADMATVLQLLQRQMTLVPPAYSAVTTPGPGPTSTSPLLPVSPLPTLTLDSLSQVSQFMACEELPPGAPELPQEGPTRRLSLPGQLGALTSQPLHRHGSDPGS
# Outline: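 Cell line hERG-U2OS; dye FluxOR II, 1 h RT dark; Tl+ stimulus; ex 480/em 540 nm, read each second for 2 min.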
# [5] = molecular target: Cytochrome P450 3A4 (Homo sapiens) (UniProt P08684); test: Cytochrome P450 Family 3 Subfamily A Member 4 (CYP3A4) small molecule antagonists: luciferase reporter qHTS assay (AID 1671201); also: nearly all actives have a fitted effect of over 50% in size; as to activity change, negative = inhibition: series mostly up to about 120 µM
# Sequence of Cytochrome P450 3A4 (Homo sapiens) (P08684 whole entry, looked up): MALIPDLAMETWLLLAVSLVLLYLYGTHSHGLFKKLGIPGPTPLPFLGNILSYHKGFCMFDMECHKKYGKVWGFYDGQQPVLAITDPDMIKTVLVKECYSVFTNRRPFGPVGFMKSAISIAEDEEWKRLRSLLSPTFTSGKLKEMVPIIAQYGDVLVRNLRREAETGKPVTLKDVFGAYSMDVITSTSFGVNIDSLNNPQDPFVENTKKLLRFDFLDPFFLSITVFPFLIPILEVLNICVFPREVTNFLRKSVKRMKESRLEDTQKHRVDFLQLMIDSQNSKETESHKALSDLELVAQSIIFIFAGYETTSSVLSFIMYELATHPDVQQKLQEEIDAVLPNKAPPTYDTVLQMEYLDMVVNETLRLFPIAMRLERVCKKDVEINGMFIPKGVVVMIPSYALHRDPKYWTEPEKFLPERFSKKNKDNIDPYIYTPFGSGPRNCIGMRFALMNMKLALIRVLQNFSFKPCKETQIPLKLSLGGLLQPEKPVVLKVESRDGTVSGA
# Outline: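 Room-temperature assay throughout: 10 min compound–enzyme/substrate preincubation, 1 h reaction after NADPH regeneration solution, 20 min detection. Luciferin formed from proluciferin substrate is quantified by luminescence.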
# Potency is read from the fitted curve at half-maximal effect.
smiles,measurement,setting,value
CCCOC(C(=O)OC1CCN(C)CC1)(c1ccccc1)c1ccccc1,Potency,[1],inactive
same,Potency,[2],inactive
Nc1cccc(S(=O)(=O)c2cccc(N)c2)c1,Potency,[3],35.6 µM (active)
same,Potency,[2],inactive
same,Potency,[4],inactive
same,Potency,[5],10 µM (active)
C[N+]1(CC2COC(c3ccccc3)(C3CCCCC3)O2)CCCCC1 (stereo unspecified),Potency,[3],inactive
same,Potency,[2],inactive
same,Potency,[4],15.1 µM (active)
same,Potency,[5],3.89 µM (active)
O=C(O)CNCC(=O)O,"activity change, negative = inhibition",[1],-0.595% [at 10.5 µM]
same,"activity change, negative = inhibition",[2],-1.26% [at 10.5 µM]
same,"activity change, negative = inhibition",[4],4.26% [at 6.97 µM]
same,"activity change, negative = inhibition",[5],0.283% [at 10.5 µM]
O=C(O)c1ccccc1Cl,Potency,[3],inactive
same,Potency,[2],inactive
same,Potency,[4],inactive
same,Potency,[5],inactive
Cc1cccc(C)c1OCC(=O)N[C@@H](Cc1ccccc1)[C@@H](O)C[C@H](Cc1ccccc1)NC(=O)[C@H](C(C)C)N1CCCNC1=O,Potency,[1],13.8 µM (active)
same,Potency,[2],inactive
CCCC(=O)Nc1ccc(O)c(C(C)=O)c1,Potency,[3],inactive
same,Potency,[2],9.77 µM (active)
same,Potency,[4],inactive
same,Potency,[5],inactive
C/C=C/C=C/CO,Potency,[3],inactive
same,Potency,[2],inactive
same,Potency,[4],inactive
same,Potency,[5],63.3 µM (active)
CCC(CC)Nc1ccc(C)c(C)c1,Potency,[3],7.1 µM (active)
same,Potency,[2],5.64 µM (active)
same,Potency,[4],inactive
same,Potency,[5],inactive
C[Si](C)(CCCN)O[Si](C)(C)CCCN,Potency,[3],39.9 µM (active)
same,Potency,[2],25.2 µM (active)
same,Potency,[4],inactive
same,Potency,[5],2.52 µM (active)
C=C(C)C(=O)OCCOCC,Potency,[3],80 µM (active)
same,Potency,[2],40.1 µM (active)
same,Potency,[4],inactive
same,Potency,[5],inactive
O=C(O)C(S)C(S)C(=O)O (stereo unspecified),Potency,[3],inactive
same,Potency,[2],inactive
same,Potency,[4],inactive
same,Potency,[5],inactive
CN(Cc1ccc(C(C)(C)C)cc1)Cc1cccc2ccccc12,Potency,[3],8.71 µM (active)
same,Potency,[5],inactive
NCC(=O)CCC(=O)O,Potency,[1],inactive
same,Potency,[2],inactive
same,Potency,[4],inactive
same,Potency,[5],inactive
C#Cc1cccc(Nc2ncnc3cc(OCCOC)c(OCCOC)cc23)c1,Potency,[3],inactive
same,Potency,[2],inactive
same,Potency,[4],inactive
CCC(=O)O[C@]1(C(=O)CCl)[C@@H](C)C[C@H]2[C@@H]3CCC4=CC(=O)C=C[C@]4(C)[C@@]3(F)[C@@H](O)C[C@@]21C,Potency,[1],30.9 µM (active)
same,Potency,[2],inactive
same,Potency,[4],inactive
CCCCc1ncc(/C=C(\Cc2cccs2)C(=O)O)n1Cc1ccc(C(=O)O)cc1,Potency,[3],inactive
same,Potency,[4],inactive
O=C(NCCO[N+](=O)[O-])c1cccnc1,Potency,[1],inactive
same,Potency,[2],inactive
same,Potency,[4],inactive
